The list is not random: actives were taken first. Their share in the collection is about 2.8%.
HEK293 tox: cytotoxicity counter-screen for GLP-1 receptor inverse agonists; HEK293 cAMP-luciferase reporter cells, luminescence, 24 h; Potency, µM (titrated, usually from 38.3 µM), most hits filed as inhibitors; 0.13% of 410,000 active; AID 624418;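 also: loss of luciferase light is scored as toxicity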
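Step one: seed cells (200 cells/uL, DMEM with 10% Nu serum, 1% pen-strep). Step two: 12-hour incubation at 37 deg C. Step three: pin 23 nL compound, incubate 24 hr. Step four: add luciferase reagent, read luminescence 12 min later.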
Mito fusion yeast: mitochondrial division inhibition or fusion activation; S. cerevisiae fusion-defective mutant growth rescue, CellTiterGlo 48 h; Potency, µM (series often up to 46.1 µM), usual class: activators; 0.23% of 320,000 active; AID 485298; also: nearly all actives have a fitted effect of over 45% in size
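Luminescent cell viability in 1536-well qHTS format served as the measure of rescued growth in ts fusion-mutant S. cerevisiae cultured on non-fermentable YPEG for 48 hours at 37C.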
GLP-1R inv ag: acts as inverse agonist at human GLP-1 receptor | P43220 | 1.6% of 410,000 active | Potency, µM (highest dose often 38.3 µM), hits mostly inhibitors | HEK293 GLP-1R CRE-luciferase, luminescence, 24 h; GLP-1R form is constitutively active; also: nearly all actives have a fitted effect of over 55% in size
Target sequence (P43220 whole entry, looked up): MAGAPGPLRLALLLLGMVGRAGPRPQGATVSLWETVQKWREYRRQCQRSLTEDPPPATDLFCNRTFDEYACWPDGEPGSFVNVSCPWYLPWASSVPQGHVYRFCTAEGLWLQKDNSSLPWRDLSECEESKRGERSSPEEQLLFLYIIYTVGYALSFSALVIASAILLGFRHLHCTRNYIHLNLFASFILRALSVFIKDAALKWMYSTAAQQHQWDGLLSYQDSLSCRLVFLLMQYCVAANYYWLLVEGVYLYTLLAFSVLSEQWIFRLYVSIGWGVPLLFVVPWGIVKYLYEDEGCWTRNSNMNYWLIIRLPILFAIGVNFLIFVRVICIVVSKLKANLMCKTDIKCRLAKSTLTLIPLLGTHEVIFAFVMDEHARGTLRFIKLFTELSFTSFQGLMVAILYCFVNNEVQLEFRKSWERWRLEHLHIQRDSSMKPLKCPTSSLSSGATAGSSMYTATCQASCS
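HEK293 cells stably co-expressing a cAMP-responsive luciferase reporter and constitutively active GLP-1R were seeded, incubated 12 h, then exposed to compounds for 24 h at 37 C. Luminescence was read 12 min after detection reagent; inverse agonists lower signal.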
GLP-1R agonist: agonists of human GLP-1 receptor; P43220; Potency, µM (titrated, usually from 45.6 µM), actives largely listed as activators; 0.007% of 380,000 active; AID 624172; HEK293 GLP-1R CRE-luciferase, luminescence, 4-6 h; cells express a hypersensitive GLP-1R form
BRCA1 expr up: activators of BRCA1 expression; MCF7-BRCA1-FFLuc reporter, luminescence, 48 h; response scale: scaled: vehicle 0%, 10 µM genistein 100%; Potency, µM (doses to about 46.1 µM), most hits filed as activators; 1.1% of 380,000 active; also: nearly all actives have a fitted effect of over 80% in size
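MCF7-BRCA1-FFLuc cells, 2000/well in phenol-red-free MEM, attached 2 h then treated 48 h at 37 C. Luciferase luminescence read 15 min after reagent; normalized to genistein maximum activation (10microM) and DMSO, concentration-response fitted.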
Of the large screens only hits and unclear results are named; the others gave an inactive call. Calls follow the shape of the dose curve; as a rule, active = well fitted curve in the direction sought with a large enough effect; inconclusive = small, poorly fitted or top-dose-only effect, or another doubt; inactive = no such curve, though single readings can be large; an effect the other way counts as inactive or inconclusive.

O=C(C1=COCCO1)N1CCN(C(c2ccccc2)c2ccccc2)CC1	GLP-1R inv ag 10µM
O=C1NC(=O)/C(=C/c2ccc(-c3ccc(F)cc3O)o2)S1	Mito fusion yeast 4.6µM (no result: HEK293 tox, GLP-1R inv ag, GLP-1R agonist, BRCA1 expr up)
N/C(=N\OC(=O)c1cccc(F)c1)c1cccc([N+](=O)[O-])c1	BRCA1 expr up 13µM
CCOc1ccc(CC2S/C(=N/N=C/c3ccco3)NC2=O)cc1 (configuration not stated)	none
Nc1nnc(CSc2ccc(Cl)cc2)s1	none
Cc1ccc(CSc2nnc(-c3ccco3)o2)cc1	BRCA1 expr up 5µM
CCN(CC)CCNC(CC(=O)Nc1ccc(Cl)cc1Cl)C(=O)O (configuration not stated)	none
Cc1ccc(CNC(=O)CN(c2cccc([N+](=O)[O-])c2)S(=O)(=O)c2ccccc2)cc1	GLP-1R inv ag inconclusive
COc1ccc(/C=C/C(=O)NC(=S)Nc2ccccn2)cc1	BRCA1 expr up 8.9µM
CCc1nnc(NC(=O)CSc2nc3c(c(=O)n2C)SC(C)C3)s1 (configuration not stated)	none
CC(C)(C)c1ccc(C(=O)N2CCC(C(=O)NC3CC3)CC2)cc1	BRCA1 expr up inconclusive
Oc1ccc(Br)cc1CNc1cnc2ccccc2c1	GLP-1R inv ag 11µM
Cc1ccc(Nc2nc(CSc3nnnn3-c3ccccc3)cs2)cc1	GLP-1R inv ag inconclusive
CC(C)[C@@H](NC(=O)OC(C)(C)C)c1cc(C(=O)c2c(-c3ccccc3)[nH]c3ccccc23)c(N)s1	GLP-1R inv ag 7.1µM (no result: Mito fusion yeast, GLP-1R agonist, BRCA1 expr up)
CCOC(=O)C1=C(C)NC(C)=C(C(=O)OCC)C1c1sccc1C	GLP-1R inv ag 7.9µM
Cc1ccc(S(=O)(=O)N2CCC(=O)N([C@H](COCc3ccc(Cl)cc3Cl)Cc3ccccc3)CC2)cc1	GLP-1R inv ag inconclusive (no result: Mito fusion yeast)
O=C(NCCc1ccccc1)c1ccc2c(c1)nc1n2CCOC1	GLP-1R inv ag 8.9µM (no result: Mito fusion yeast, GLP-1R agonist, BRCA1 expr up)
Cc1ccc(-c2nn(-c3ccccn3)c(=O)c3ccccc23)cc1	none
Cc1csc(NC(=O)c2sc3nc(-c4cccs4)ccc3c2N)n1	Mito fusion yeast 11µM
O=C(Cc1c(F)cccc1Cl)Nc1nc2ccccc2s1	GLP-1R inv ag inconclusive, BRCA1 expr up 8.91µM
Cc1cccc(NS(=O)(=O)c2ccc(C(=O)NCC3(N4CCCCC4)CCCCC3)cc2)c1C	HEK293 tox inconclusive, GLP-1R inv ag inconclusive
COc1ccc(-c2cc(C(F)(F)F)nc(NCCc3ccccc3)n2)cc1OC	none (no result: Mito fusion yeast)
CC1CCC(C(C)C)C(OC(=O)Cn2c(-c3ccc(Cl)cc3)[n+](C)c3ccccc32)C1 (configuration not stated)	HEK293 tox 10µM, GLP-1R inv ag 10µM
O=C1CC2(CCCC2)CC(=O)N1CCNCC1COc2ccccc2O1 (configuration not stated)	none (no result: HEK293 tox, Mito fusion yeast, GLP-1R inv ag, BRCA1 expr up)
CCOc1ccc(CN2CCN(Cc3[nH]c4ccc(OC)cc4c3C)CC2CCO)cc1 (configuration not stated)	GLP-1R inv ag 13µM
CC1CCC(C(C)C)C(OC(=O)COC(=O)c2cccn2C)C1 (configuration not stated)	GLP-1R inv ag 10µM
O=C(NCCC1=CCCCC1)c1cnsn1	BRCA1 expr up inconclusive
C=C(C)C1CCC(C)=C1COC(=O)Nc1ccccc1 (configuration not stated)	GLP-1R inv ag 8.91µM
O=C(CC1C(=O)N(c2ccccc2)C(=O)N1CCc1cccs1)Nc1ccc(Cl)cc1 (configuration not stated)	GLP-1R inv ag inconclusive (no result: Mito fusion yeast, GLP-1R agonist, BRCA1 expr up)
CCOCCCNC(=S)NNC(=O)CCn1nc(C)c(Br)c1C	HEK293 tox inconclusive, GLP-1R inv ag 5.6µM
Cc1ccc(/C(N)=N/OC(=O)c2ccco2)cc1	none
CCc1ccc(NC(=O)CN2CCCN(S(=O)(=O)c3ccc(F)cc3)CC2)cc1	GLP-1R inv ag 5µM
Cc1nn(CC2CC2)c(=O)n1-c1ccccc1F	none
Cc1ccc(NC(=O)c2ccc(OC(=O)C(C)Oc3ccc(Cl)cc3C)cc2)cc1 (configuration not stated)	BRCA1 expr up 5µM
Cc1ccccc1CN(C)C(C)C(=O)Nc1ccccc1F (configuration not stated)	GLP-1R inv ag 8.9µM
COc1cccc(Nc2nc3ccc(OC)cc3s2)c1	GLP-1R inv ag inconclusive, BRCA1 expr up 4.47µM
CCOC(=O)c1c(C)n(-c2ccc(C)cc2)c2ccc(OCC(O)CN3CCN(C)CC3)cc12 (configuration not stated)	HEK293 tox inconclusive, GLP-1R inv ag 5.01µM
O=C(COc1ccccc1)Nc1ccc(CN2CCCCC2)cc1	GLP-1R inv ag inconclusive
Cc1ccc(C(=O)O/N=C(\N)c2ccccn2)c(Cl)c1	HEK293 tox inconclusive, GLP-1R inv ag 1.1µM
COc1ccc(CNCc2cccn2C)cc1	none
CC(C)(C)NC(=O)C(=O)NCCC1=CCCCC1	BRCA1 expr up inconclusive
COc1ccc(NS(=O)(=O)c2ccc3oc(SCc4ccc(F)cc4)nc3c2)cc1	Mito fusion yeast 16µM, GLP-1R inv ag inconclusive
CN(C)/N=C/c1ccc(OS(=O)(=O)c2ccccc2)cc1	BRCA1 expr up 10µM
NC(=O)c1sc2nc(-c3ccco3)ccc2c1N	BRCA1 expr up 2.5µM
CNC(=S)N1CCN(c2nc(-c3cccc(OC)c3)cs2)CC1	none
Cc1cccc(N2CCN(S(=O)(=O)c3ccc(F)c(C(=O)Nc4cccc(Cl)c4C)c3)CC2C)c1 (configuration not stated)	GLP-1R inv ag inconclusive (no result: Mito fusion yeast, GLP-1R agonist, BRCA1 expr up)
CCC1(c2ccccc2)SCC(c2ccccc2)=NC1=O (configuration not stated)	GLP-1R inv ag 3.2µM (no result: Mito fusion yeast)
CCCSc1nc(C)cc(C)c1S(=O)(=O)c1ccccc1C	GLP-1R inv ag 8.9µM
CCC(C)[C@H](NC(=O)Nc1ccc2c(c1)OCCO2)C(=O)OC (some centres not stated)	none
Cc1cccc(C)c1OCc1cc(C(=O)N2CCC(C3CCCCC3)C2)no1 (configuration not stated)	GLP-1R inv ag inconclusive, BRCA1 expr up 12.6µM (no result: Mito fusion yeast)
Cc1onc(-c2ccccc2Cl)c1C(=O)NC(=S)NCCc1ccccc1	GLP-1R inv ag inconclusive
CC(C)(C)Cc1nnc(NC(=O)Cc2ccc([N+](=O)[O-])cc2)s1	none
Oc1c(C(c2cccs2)N2CCN(c3ccccc3)CC2)ccc2cccnc12 (configuration not stated)	none (no result: HEK293 tox, GLP-1R inv ag, GLP-1R agonist, BRCA1 expr up)
O=C(NCCCCc1ccccc1)c1cccc(NC(=O)c2ccccc2)c1	GLP-1R inv ag 10µM (no result: Mito fusion yeast)
Cc1ccc(NC(=O)c2nc(S(C)(=O)=O)ncc2N(Cc2ccco2)Cc2ccccc2F)c(C)c1	none (no result: Mito fusion yeast, GLP-1R agonist, BRCA1 expr up)
